Source: PubChem BioAssay
GDH-TPI counter – counter-screen for M. tuberculosis FBA inhibitors: GDH-TPI coupled enzymes; hit rate 1.2% among 360,000; GDH-TPI coupled enzyme counterscreen, NADH absorbance; inhibition, % at 4.8 µM; in the data active means inhibition above about 30%;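 further: 0% = DMSO wells and 100% = wells lacking the enzyme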
Mtb FBA inh – Mtb fructose-bisphosphate aldolase inhibition; inhibition, % at 1 µM; P9WQA3; hit rate 2.3% among 360,000; purified M. tuberculosis FBA, fluorescence read-out; AID 588726; in the data active means inhibition above about 27%;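 further: 0% = vehicle and 100% = reference inhibitor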
Target sequence (P9WQA3 whole entry, looked up): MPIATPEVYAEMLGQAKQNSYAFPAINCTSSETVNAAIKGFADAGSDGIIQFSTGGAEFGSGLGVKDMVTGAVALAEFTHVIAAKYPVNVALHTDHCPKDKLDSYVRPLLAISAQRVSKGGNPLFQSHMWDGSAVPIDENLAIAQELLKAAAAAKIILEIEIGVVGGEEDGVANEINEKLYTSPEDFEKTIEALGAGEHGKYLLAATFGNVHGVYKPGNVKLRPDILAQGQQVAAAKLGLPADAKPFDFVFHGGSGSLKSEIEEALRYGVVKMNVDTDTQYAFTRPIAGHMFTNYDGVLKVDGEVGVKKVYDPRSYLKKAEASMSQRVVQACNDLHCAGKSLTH
BoNT A protease – blocks Botulinum neurotoxin A light chain protease | inhibition, % at 10 µM | hit rate 0.17% among 360,000 | multiplex microsphere protease substrate cleavage, flow cytometry | AID 588499; further: plate controls were buffer without enzyme for full effect and enzyme alone for no effect
Bead autofluor – flagged as autofluorescent in microsphere protease counterscreen; compound autofluorescence counterscreen, microsphere flow cytometry; active compounds read high; fluorescence intensity (no concentration beside the values); hit rate 3.1% among 360,000; AID 624483; in the data active means fluorescence intensity above about 16000; inconclusive means no clear call, values can overlap the other calls
Anthrax LF inh2 – anthrax lethal factor protease inhibition | multiplex microsphere protease cleavage assay, LF | inhibition, % at 10 µM | hit rate 0.12% among 360,000 | P15917; further: plate controls were buffer without enzyme for full effect and enzyme alone for no effect
BoNT F protease – blocks Botulinum neurotoxin F light chain protease; Multiplex microsphere protease cleavage assay, flow cytometry; inhibition, % at 10 µM; hit rate 0.22% among 360,000; AID 588497; in the data active means inhibition above about 35%, passing the limit was not always enough; inconclusive means no clear call, values can overlap the other calls; further: plate controls were buffer without enzyme for full effect and enzyme alone for no effect
* = called active by the depositor; ? = inconclusive; . = not tested or not shown; + = active, no number. Rows were chosen to be rich in hits. Some 6.6% of all compounds tested hit in one or more screens of this group. Unless noted, no stated cut-off is given here; in the data, active means inhibition above about 30%; inconclusive means no clear call, values can overlap the other calls; inactive means below that.

SMILES | GDH-TPI counter | Mtb FBA inh | BoNT A protease | Bead autofluor | Anthrax LF inh2 | BoNT F protease
CCOC(=O)C1CCCN(C(=O)c2cn(CC)c3ccc(S(=O)(=O)N4CCCC4)cc3c2=O)C1 (stereo not drawn) | 38* | -2 | 1 | 16154* | -4 | -2
O=C(NCC1CCCO1)C1CCN(C(=O)c2ccc(Cl)cc2)CC1 (stereo not drawn) | 6 | -1 | 1 | 9001 | -11 | -1
CC(NC(=O)CN1C(=O)NC2(CCCCC2)C1=O)c1ccc(S(N)(=O)=O)cc1 (stereo not drawn) | 4 | 3 | -7 | ? | -1 | -16
CCCCOC(=O)c1ccc(NC(=O)c2ocnc2C)cc1 | -3 | 1 | ? | 24702* | 0 | -4
CCOC(=O)c1ccc(N2C(=O)C(O)=C(C(C)=O)C2c2ccc([N+](=O)[O-])cc2)cc1 (stereo not drawn) | 32* | -3 | 0 | 3299 | -5 | -26
COC(=O)c1ccc(C(=O)OC)c(NC(=O)c2cnc3n(c2=O)CCS3)c1 | 10 | 11 | ? | 16274* | -1 | 3
COc1ccccc1/C=C1\Oc2cc(OC(=O)N3CCOCC3)ccc2C1=O | 14 | -2 | . | . | . | .
CCOC(=O)N1CCc2c(sc3c2c(=O)n(Cc2ccccc2)c(=O)n3Cc2cccc(C)c2)C1 | -2 | 2 | 0 | 5161 | -5 | 1
CCCn1nc(C(=O)OCC(=O)Nc2ccc(C)cc2)c2ccccc2c1=O | 3 | -1 | 0 | 3985 | -2 | -6
O=C(N/N=C/C=C/c1ccc2c(c1)OCO2)C(O)c1ccccc1 (stereo not drawn) | 56* | 2 | -2 | 3186 | 18 | ?
NC(N)=NS(=O)(=O)c1ccc(NC(=S)NC(=O)c2ccc3c(c2)OCO3)cc1 | 9 | 5 | -2 | 5776 | -9 | -15
CN(c1ccccc1)c1ccc(/C=C(\CCC(=O)O)c2nc3ccccc3s2)cc1[N+](=O)[O-] | 23 | 0 | -1 | 2473 | -1 | -6
CCOC(=O)Cn1nc(C)n(-c2ccc(C)cc2)c1=O | 4 | 2 | 2 | 22478* | -1 | 4
Cc1cc(C)c2c(N)c(C(=O)c3ccccc3)oc2n1 | 8 | 5 | 0 | 10729 | -6 | 4
Cn1ncc([N+](=O)[O-])c1C(=O)Nc1ccc(-c2nc3ccccc3o2)cc1 | 9 | -3 | -1 | 4751 | -3 | -6
O=C(CCC(=O)OCC(=O)c1cccc([N+](=O)[O-])c1)Nc1ccccc1Cl | 8 | 2 | -4 | 25045* | -2 | -7
O=C1/C(=C\c2ccc(O)c(O)c2)SC(=S)N1Cc1ccccc1 | -7 | -10 | 7 | 4080 | -10 | -87
CN1CCCCCC1=Nc1ccc([N+](=O)[O-])cc1 | 15 | 2 | 0 | 2847 | 1 | 39*
Cc1ccc(-c2ccc(CCC(=O)O)n2-c2cccc(O)c2)cc1 | 15 | 2 | 0 | 19713* | -1 | -1
CC(=O)c1cc(F)c(N2CCN(c3ccc([N+](=O)[O-])cc3F)CC2)cc1C | 3 | 6 | -2 | 20270* | -6 | -4
COCCn1c(SCC(=O)NCc2ccc3c(c2)OCO3)nc2ccccc2c1=O | 3 | 4 | 0 | 3221 | -2 | 2
COc1ccccc1/C=C/C(=O)Nc1cccnc1 | 35* | 2 | -2 | 3167 | -6 | 3
Cc1ccc(S(=O)(=O)NCCCCCC(=O)N(C)C)cc1 | -9 | 0 | 1 | 19200* | -3 | 2
Cc1ccc2c(c1)CCCN2C(=O)c1cc2ccccc2oc1=O | 25 | -1 | ? | 16268* | -3 | 0
C=CCn1c(N)c(C(=O)N2CCN(C)CC2)sc1=S | 25 | 2 | 2 | 22789* | -7 | 0
SMILES | GDH-TPI counter | Mtb FBA inh | BoNT A protease | Bead autofluor | Anthrax LF inh2 | BoNT F protease
O=C(O)c1ccc(Sc2nnc(-c3cccc(Br)c3)o2)c([N+](=O)[O-])c1 | -2 | -2 | ? | 22792* | -3 | -3
Cc1cc(-c2ccccc2)nc(N/N=C/c2ccc(N(C)C)cc2)n1 | 31* | 0 | -1 | 5889 | 1 | 0
CCOC(=O)C1CCN(c2c(NCCCN(CC)c3ccccc3)c(=O)c2=O)CC1 | 6 | -2 | ? | 21430* | 0 | -1
CCn1ncc(Br)c1C(=O)Nc1c(C)nn(Cc2c(F)c(F)c(F)c(F)c2F)c1C | -2 | 6 | -1 | 5693 | -1 | -1
COc1ccc(-c2nc3c(n2O)CCC/C3=N\O)cc1 | 14 | 13 | ? | 21176* | -7 | 0
COc1cc(C(O)c2nc(-c3ccc(F)cc3OC)cs2)ccc1F (stereo not drawn) | -1 | -3 | 0 | 3574 | -6 | -9
COc1ccc(NC(=O)NCCCCc2ccccc2)cc1OC | 4 | 0 | -1 | 4407 | -7 | -11
CN(C)c1nc(Cl)cc(N2CCOCC2)n1 | 1 | 6 | 1 | 22938* | -1 | -1
O=C(CNCc1ccccn1)N1CCc2ccccc2C1 | -19 | -6 | -3 | 4152 | -3 | 9
CCOC(=O)c1c2c3c(cccc3n(C)c1=O)C(=O)c1ccccc1-2 | 27 | 2 | 26 | 2922 | -9 | 40*
Cc1c(C=O)c2ccccn2c1C(=O)c1ccccc1 | 7 | -3 | 0 | 3245 | -1 | 4
CC1(C)CC(=O)c2cc(OCC(=O)N3CCN(Cc4ccccc4)CC3)ccc2O1 | 4 | 7 | -1 | 4590 | -6 | -3
CCC(=O)N(CC)C1=C(O)c2ccccc2C(=O)C1=O | -8 | -7 | 0 | 20676* | 1 | -2
CC(C)(C)OC(=O)NCCc1nnc(SCc2ccccc2Cl)o1 | -5 | -2 | 0 | 16944* | 0 | 0
CC(C)Cn1c(N)c(C(=O)COC(=O)C2CC(=O)N(c3ccc4c(c3)OCCO4)C2)c(=O)n(C)c1=O (stereo not drawn) | 2 | -2 | 1 | 5170 | 4 | 3
O=[N+]([O-])c1ccc(O)c(C=Nc2cccc3ccccc23)c1 | 15 | 23 | 1 | 3283 | -7 | -26
Cc1ccc(C)c(-c2cc(C(=O)Nc3sc(C)c(C)c3C(N)=O)c3ccccc3n2)c1 | 21 | 0 | ? | 23000* | 0 | 0
O=C(N/C(=C/c1ccc(Cl)cc1)c1nc2ccccc2[nH]1)c1ccco1 | 42* | 4 | 0 | 2096 | 9 | 25
Cc1cc(C)c(NS(=O)(=O)c2ccc(NC(=O)CCC(=O)O)cc2)c(C)c1 | 0 | 2 | 2 | 4279 | 4 | 10
O=S(=O)(Nc1ccc(-n2cnnn2)cc1)c1ccc(F)c(F)c1F | -6 | 5 | 1 | 4582 | -6 | 2
CCOC(=O)c1nn(-c2ccc3c(c2)CCN3C(C)=O)cc1O | 26 | + | 0 | 10335 | -2 | -1
COc1ccc(-c2ccc(C(=O)NCCc3ccccc3)c3occc23)c(C)c1 | 11 | 17 | -1 | 3113 | -2 | -9
CC(C)NC(=S)NNC(=O)C12CC3CC(CC(C3)C1)C2 | 1 | -4 | ? | 24739* | -3 | -2
Cc1ccc(S(=O)(=O)N2CCCCC2C(=O)O)s1 (stereo not drawn) | 9 | 2 | -1 | 2010 | 1 | -5
O=C(Nc1ccccc1N1CCCCC1)c1ccc(N2C(=O)c3ccccc3C2=O)cc1 | 8 | -1 | 0 | 16910* | -2 | -1
